# Mcl1 Noxa PPI – disrupts binding of human Mcl-1 to Noxa peptide; Q07820; TR-FRET Mcl-1/Noxa peptide binding, 2 h; inhibition, % at 21.7 µM; actives 1.5% (n = 220,000); AID 1022;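 active = compounds that cut the protein-peptide binding signal by more than 50% relative to plate controls in a single-dose test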;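 note: His-tagged Mcl-1 with rhodamine Noxa BH3 peptide and terbium anti-His antibody; 0% = Mcl-1 plus Noxa peptide wells and 100% = peptide-only wells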
# Bim-Mcl-1 – human Bim-Mcl-1 interaction inhibition. inhibition, % at 10 µM. Bead-based flow cytometry, Bim peptide-Mcl-1 binding. AID 1009. actives 0.1% (n = 190,000). Q07820; in the data active = inhibition above about 40%;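 note: 0% = no compound tracer wells and 100% = peptide blocker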
# 14-3-3 Bad inh – disrupts binding of bovine 14-3-3 zeta to phospho-Bad peptide | P63103 | TR-FRET 14-3-3zeta/Dy647-pBad peptide displacement, 1 h | inhibition, % at 21.7 µM | actives 0.71% (n = 220,000) | AID 781;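 active = inhibition above about 70%, limit read from the data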;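 note: 0% = full 14-3-3 plus peptide FRET controls and 100% = background without 14-3-3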
# Target sequence (P63103 whole entry, looked up): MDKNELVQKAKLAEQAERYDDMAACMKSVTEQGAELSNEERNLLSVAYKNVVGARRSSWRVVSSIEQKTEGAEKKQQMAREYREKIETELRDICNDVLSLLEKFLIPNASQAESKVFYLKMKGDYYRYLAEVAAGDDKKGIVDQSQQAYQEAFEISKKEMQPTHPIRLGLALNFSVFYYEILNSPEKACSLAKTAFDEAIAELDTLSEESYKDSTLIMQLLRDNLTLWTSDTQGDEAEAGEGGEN
# Mcl1 Bid PPI – disrupts binding of human Mcl-1 to Bid peptide; actives 0.97% (n = 220,000); Q07820; TR-FRET Mcl-1/Bid-Dy647 peptide binding, 1536-well; inhibition, % at 21.7 µM;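 active = compounds that cut the binding signal by more than half at the single screening dose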;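 note: His-tagged Mcl-1 with europium anti-His antibody binding Bid BH3 peptide; 0% = Mcl-1 plus peptide wells and 100% = peptide-only wells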
# Pf gamet viab – P. falciparum stage V gametocyte viability inhibition; P. falciparum stage V gametocytes, ATP luminescence, 24 h; inhibition, % at 10.9 µM; AID 743093; actives 0.065% (n = 150,000);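 active = inhibition above the mean plus 3 SD of compounds within the control limits, set per campaign, cut at about 38% in these data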;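 note: 0% = DMSO wells and 100% = medium only without gametocytes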
# Hck Nef HTS – blocks Nef-activated human Hck kinase; P08631; Recombinant Hck-YEEI plus Nef, Z-Lyte FRET kinase assay; inhibition, % at 20 µM; actives 0.68% (n = 220,000);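 active = Hck-Nef kinase inhibition above about 50%, limit read from the data; inactive = inhibition below that limit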;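 note: 0% = DMSO with Hck plus Nef and 100% = Hck alone without Nef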
# Active calls of the source: *; / = no result shown; + = active, no number. Hits are enriched below; roughly 2.9% of the tested compounds scored in any of these assays.
SMILES,Mcl1 Noxa PPI,Bim-Mcl-1,14-3-3 Bad inh,Mcl1 Bid PPI,Pf gamet viab,Hck Nef HTS
Cc1cc(=O)oc2cc(OCC(=O)N3CCOCC3)ccc12,64*,-11,13,13,16,-5
CCCCN(C)C(=O)c1nc2ccccn2c1CNC1CCC1,9,-1,-8,-6,6,18
CCOc1cc(/C=C2\SC(=Nc3ccccc3)N(c3ccccc3)C2=O)ccc1OCC(=O)O,22,-5,-4,-38,-6,2
c1ccc(CNc2ncnc3nc[nH]c23)nc1,18,1,-12,-1,/,2
CSc1cnn(Cc2ccccc2)c(=O)c1SCc1ccccc1,99*,-7,-4,-13,/,4
CCOc1ccccc1Nc1nc(-c2sc(NC(=O)c3cccc(Cl)c3)nc2C)cs1,24,-6,71*,-49,27,2
COc1cc(NC(=O)c2ccc3c(=O)n(Cc4ccco4)c(=S)[nH]c3c2)cc(OC)c1OC,43,-2,35,52*,/,2
Cc1ccc(C)c(NC(=O)CCN2CCN(C)CC2)c1,/,/,/,/,0,/
Cc1ccc2nc(NC(=O)c3ccc4c(c3)OCO4)sc2c1,/,-3,10,1,-10,2
O=C(O)C1CCCN1c1nc(C(F)(F)F)nc2ccccc12 (centres undefined),11,-2,-5,-11,-5,0
O=C(/C=C/c1ccccc1)NC(=S)Nc1ncccn1,68*,/,19,-76,/,17
Cc1ccc2c(c1)NC(=O)c1cccnc1N2,77*,-2,6,-76,/,1
O=C(Nc1nc(-c2ccncc2)cs1)c1ccco1,94*,-1,-5,-13,/,7
CCOC(=O)C1CCN(C(c2ccccn2)c2c(C)[nH]c3ccccc23)CC1 (centres undefined),59*,2,-8,4,/,0
C#CCOCCOCCOCCNc1nc(N2CCOCC2)nc(N2CCN(C(=O)Cn3cc(CCCN=C(N)N)nn3)CC2)n1,17,0,20,8,6,-1
COc1cc2c(c(O)c1OC)-c1c(cc(OC)c(OC)c1O)[C@@H](OC(=O)c1ccccc1)[C@@](C)(O)[C@@H](C)[C@@H]2OC(C)=O,-18,/,-6,-46,/,28
COc1ccc(C2CC(c3ccccc3)=NN2c2ccc(C(N)=O)cc2)cc1 (centres undefined),/,/,/,/,5,/
CC(C)N1CCc2c(sc(NC(=O)c3ccc(S(=O)(=O)N4CCc5ccccc54)cc3)c2C(N)=O)C1,72*,-1,53,16,/,-56
COc1cc(/C=C/C(=O)OCC(=O)Nc2cc(C)c(C)cc2[N+](=O)[O-])ccc1O,93*,/,6,41,7,4
O=C(NCc1ccco1)c1cc2ccc(O)cc2oc1=O,56*,0,/,-75,30,+
COc1ccc(C(=O)n2nnc3ccccc32)cc1OC,17,-9,7,2,2,0
O=c1c2cn[nH]c2[nH]c(=S)n1-c1ccccc1Cl,17,-5,-3,-117,/,8
O=C(Nc1ccc([N+](=O)[O-])cc1)c1cc(-c2ccccn2)nc2c(Cl)cccc12,49,5,71*,42,14,33
CCN(CC)c1ccc(NC(=O)COC(=O)c2ccc3ccccc3n2)cc1,57*,-7,9,-20,/,-23
O=C(Nc1ccc(Cl)cc1)Nc1ccc(N2CCOCC2)cc1,/,-5,0,-19,/,7
SMILES,Mcl1 Noxa PPI,Bim-Mcl-1,14-3-3 Bad inh,Mcl1 Bid PPI,Pf gamet viab,Hck Nef HTS
O=C1CSC(=Nc2ccccc2)N1,14,-1,-5,0,7,-2
CCN(CC)c1ccc(NC(=O)COC(=O)c2cccs2)cc1,30,-5,-10,-23,-28,12
O=C(Nc1ccc(S(=O)(=O)Nc2nccs2)cc1)/C(=C/c1ccccc1Cl)NC(=O)c1ccccc1,94*,-12,6,-68,15,3
Cc1ccc(S(=O)(=O)N2CC(O)CC2C(=O)OCC(=O)c2ccccc2Cl)cc1C (centres undefined),3,-1,-2,3,-1,1
CCCS(=O)(=O)N1CCCC(C(=O)NCCc2ccc(Cl)cc2)C1 (centres undefined),0,-2,13,55*,/,-1
CCCCCC#CCC#CCC#CCC#CCCCC(=O)O,103*,0,89*,100*,/,76*
CCOC(=O)C1CCCN(Cc2nc(Cc3cccc(F)c3)no2)C1 (centres undefined),24,-1,2,-26,2,6

# Assay outcomes as filed in PubChem BioAssay.
